# PLK1 PBD inh – qHTS for Inhibitors of PLK1-PDB (polo-like kinase 1 - polo-box domain): Primary Screen; Serine/threonine-protein kinase PLK1 (Homo sapiens), P53350; Plk1 PBD binding of FITC phosphopeptide, fluorescence polarization; Potency, µM, for the others: max response, negative = inhibition, usual class: inhibitors; 360,000 compounds, 2.8% hits; AID 720504, 2013; note: potency is the fitted concentration of half-maximal effect; series mostly up to about 57 µM; % is set by controls: 0 for no effect and ±100 for the full control effect; nearly all actives have a fitted effect of over 65% in size
# JMJD2A Tudor inh – qHTS Assay for Inhibitors of JMJD2A-Tudor Domain; Potency, µM (highest dose often 114 µM), without a hit: at the top dose activity change, negative = inhibition, most hits filed as inhibitors; AlphaScreen JMJD2A-Tudor / H3K4me3 peptide binding; 390,000 compounds, 4.4% hits; Lysine-specific demethylase 4A (Homo sapiens), O75164; note: potency is the fitted concentration of half-maximal effect; % is set by controls: 0 for no effect and ±100 for the full control effect; nearly all actives have a fitted effect of over 50% in size
# Target sequence (O75164 whole entry, looked up, the tested form may be a part): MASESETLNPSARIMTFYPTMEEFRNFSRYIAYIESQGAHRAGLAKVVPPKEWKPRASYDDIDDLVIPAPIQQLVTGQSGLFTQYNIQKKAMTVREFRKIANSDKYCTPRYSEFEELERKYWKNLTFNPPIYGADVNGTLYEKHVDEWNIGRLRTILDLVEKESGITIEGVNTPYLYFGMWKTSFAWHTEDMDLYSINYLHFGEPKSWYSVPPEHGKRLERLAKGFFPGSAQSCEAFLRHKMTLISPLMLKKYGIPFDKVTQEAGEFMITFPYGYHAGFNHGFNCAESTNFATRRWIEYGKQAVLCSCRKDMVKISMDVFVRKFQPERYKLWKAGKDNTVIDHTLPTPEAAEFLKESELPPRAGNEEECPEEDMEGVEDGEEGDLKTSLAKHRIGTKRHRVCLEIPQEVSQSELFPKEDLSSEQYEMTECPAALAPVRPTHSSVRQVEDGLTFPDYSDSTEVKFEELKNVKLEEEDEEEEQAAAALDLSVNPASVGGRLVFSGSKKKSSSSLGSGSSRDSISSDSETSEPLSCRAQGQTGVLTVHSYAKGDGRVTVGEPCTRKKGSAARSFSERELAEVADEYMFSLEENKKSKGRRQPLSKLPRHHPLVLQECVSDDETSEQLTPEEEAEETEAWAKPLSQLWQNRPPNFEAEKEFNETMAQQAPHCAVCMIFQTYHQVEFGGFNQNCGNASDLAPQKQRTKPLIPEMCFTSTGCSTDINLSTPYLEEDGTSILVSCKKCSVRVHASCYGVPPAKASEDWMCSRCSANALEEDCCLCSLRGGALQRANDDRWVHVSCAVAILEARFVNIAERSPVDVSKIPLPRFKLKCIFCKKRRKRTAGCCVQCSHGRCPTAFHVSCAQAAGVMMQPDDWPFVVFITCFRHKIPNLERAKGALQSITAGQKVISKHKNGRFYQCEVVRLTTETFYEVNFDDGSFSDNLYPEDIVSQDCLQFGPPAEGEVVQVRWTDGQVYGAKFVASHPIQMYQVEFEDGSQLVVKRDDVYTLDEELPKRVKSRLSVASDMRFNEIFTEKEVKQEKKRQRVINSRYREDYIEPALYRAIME
# HP1b binding inh – HTS for Inhibitors of HP1-beta Chromodomain Interactions with Methylated Histone Tails | 390,000 compounds, 0.56% hits | Potency, µM (series often up to 114 µM), inactives show at the top dose activity change, negative = inhibition, most hits filed as inhibitors | AID 540317, 2011 | AlphaScreen HP1-beta / biotin-H3K9me3 peptide binding; note: potency is the fitted concentration of half-maximal effect; nearly all actives have a fitted effect of over 70% in size
#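 Compound inhibition of the preformed complex between 50 nM HP1-beta and 50 nM biotinylated H3K9me3 peptide was read by AlphaScreen. Buffer was PBS pH 7.4 with 0.01% Tween-20. Incubations ran 30 min at room temperature, with 10 ug/mL donor/acceptor beads.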
# G9a block – qHTS Assay for Inhibitors of Histone Lysine Methyltransferase G9a | AID 504332, 2011 | 350,000 compounds, 8.8% hits | Potency, µM (doses to about 102 µM), without a hit: top-dose activity, negative = inhibition, usual class: inhibitors | Histone-lysine N-methyltransferase EHMT2 (Homo sapiens), Q96KQ7 | G9a H3K9 monomethylation, AlphaScreen, 2 h; note: potency is the fitted concentration of half-maximal effect; % is set by controls: 0 for no effect and ±100 for the full control effect; nearly all actives have a fitted effect of over 75% in size
#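 Using a bead-based AlphaScreen, monomethylated H3K9 product from 2 h room-temperature reactions (G9a 20 nM, peptide 500 nM, SAM 20 uM) was detected with 0.5 ug/mL rabbit anti-H3K9me1 antibody.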
# PI5P4K alpha inh – qHTS for Inhibitors of phosphatidylinositol 5-phosphate 4-kinase (PI5P4K). Phosphatidylinositol 5-phosphate 4-kinase type-2 alpha (Homo sapiens), P48426. AID 652105, 2013. 330,000 compounds, 1.2% hits. PI5P4Kalpha enzyme, ADP-Glo luminescence, 60 min; hits give low values. max response, %; active = max response of -50% or lower; inconclusive = between -30% and -50%; inactive = -30% or higher; note: value at the top dose of about 77 µM; % is set by controls: 0 for no effect and ±100 for the full control effect
#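 Compounds were pin-transferred onto PI5P4Kalpha and substrate in HEPES pH 7.4 buffer with EGTA, CHAPS and 5% DMSO. ATP (5 microM final) started the reaction, which ran 60 minutes at room temperature before ADP-Glo detection.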
# BAZ2B inh – qHTS Assay for Inhibitors of BAZ2B. AlphaScreen BAZ2B-H3K14Ac peptide displacement. Bromodomain adjacent to zinc finger domain protein 2B (Homo sapiens), Q9UIF8. Potency, µM (top dose mostly 114 µM), for inactives: at the highest dose activity change, negative = inhibition, most hits filed as inhibitors. 360,000 compounds, 4.4% hits; note: potency is the fitted concentration of half-maximal effect; % is set by controls: 0 for no effect and ±100 for the full control effect; nearly all actives have a fitted effect of over 60% in size
#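 In this displacement format the biotinylated H3(5-23) peptide acetylated at Lys14 serves as ligand at 50 nM, with BAZ2B at 50 nM in PBS pH 7.4 containing 0.01% Tween-20. Donor and acceptor beads are 10 ug/mL final.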
# Numbers without * were called inactive; ? = inconclusive; . = not tested or not shown; [ ] = another dose, or the depositor's remark. Sampled rows, rich in hits. Any-hit rate of the full collection: about 12%. Unless noted, calls come from the whole dose curve; as a rule, active = well fitted curve in the direction sought with a large enough effect; inconclusive = small, poorly fitted or top-dose-only effect, or another doubt; inactive = no such curve, though single readings can be large; an effect the other way counts as inactive or inconclusive.
SMILES,PLK1 PBD inh,JMJD2A Tudor inh,HP1b binding inh,G9a block,PI5P4K alpha inh,BAZ2B inh
Cc1cc(NC(=O)Nc2nc3c(s2)CCCCCC3)ccc1Br,.,-31%,18%[57 µM],-10%[59 µM],.,-4%
Cc1ccc(C(c2sc3nc(-c4ccco4)nn3c2O)N2CCN(c3ccc(F)cc3)CC2)cc1 (stereo not drawn),.,?,?,-11%[59 µM],.,-20%
CCOC(=O)c1ccccc1NC(=O)N(Cc1ccco1)C1CCN(C(C)=O)CC1,.,-22%,28%,-6%[59 µM],.,-16%
COc1cc2c(cc1OC)C1O[C@](c3ccsc3)(C2)Oc2cc(C)n(Cc3ccccc3)c(=O)c21,.,.,.,13%[2.33 µM],.,4µM*
O=C(CSc1nc2sc3c(c2c(=O)n1-c1ccccc1)CCCC3)N/N=C/c1ccccc1C(=O)O,-14%,?,15%,79µM*,-13,?
COc1cc(NC(=O)CCc2nnc3ccc(N4CCN(c5cccc(OC)c5)CC4)nn23)cc(OC)c1,4%,-2%,14%[57 µM],-5%,1,-2%
CCCN(C(=O)c1c(-c2ccccc2)noc1C)c1c(N)n(Cc2ccccc2)c(=O)[nH]c1=O,-17%,0%,21%,-21%[0.0925 µM],-1,-37%
CCC(C)c1ccccc1OCCn1c(CCNC(=O)C2CCCCC2)nc2ccccc21 (stereo not drawn),.,-16%[57.1 µM],6%[57 µM],.,.,.
CCOc1cc2[nH]c(=O)n(CCCN3CCN(c4ccc(OC)cc4)CC3)c(=O)c2cc1OCC,4%,?,-22%,10µM*,-3,?
O=C(Nc1ccc(Cl)cc1)OCCn1nnnc1C(c1ccccc1Cl)N1CCOCC1 (stereo not drawn),21µM*,35µM*,-18%,11%[59 µM],-1,-3%[57.1 µM]
Cc1cccc(CN2CCC(n3nccc3NC(=O)CCCc3ccccc3)CC2)c1,0%,.,.,.,-3,.
CCCC(=O)NCCc1c(I)[nH]c2ccc(OC)cc12,.,.,.,-29%[59 µM],.,.
COc1ccc(C(=O)OCC(=O)NCc2ccco2)cc1OC,-9%,-26%,16%,45µM*,-19,-35%
CCc1nnc(NC(=O)c2cc(=O)c3cc(C)c(C)cc3o2)s1,.,-2%,27%,-8%[59 µM],.,-4%
Cc1cc(/C=C(\C#N)c2nnc(N3CCOCC3)n2-c2ccccc2)c(C)n1-c1ccccc1,.,.,.,?,.,50µM*
O=C(c1cnn2c1NC(c1ccc(Br)cc1)CC2C(F)(F)F)N1CCN(C23CC4CC(CC(C4)C2)C3)CC1 (stereo not drawn),-2%,-19%,10%,28µM*,11,-30%
CCCCSc1ncnc2c1c(-c1ccccc1)cn2-c1cccc(F)c1,.,75%,92%,54%[59 µM],.,55%
Cc1cccc(Cn2c(SCc3ccc(C(=O)N4CCCCCC4)cc3)nc3ccncc32)c1,.,-26%,30%,-22%[59 µM],.,-32%
CC(=O)c1c(C)nc(-c2cccc([N+](=O)[O-])c2)n1O,-2%,-26%,0%,?,-9,?
N#Cc1ccccc1COC(=O)c1cccc(S(=O)(=O)N2CCCC2)c1,-3%,12%,34%,.,-3,.
COc1ccc(-c2[nH]c(-c3ccc(C)cc3)nc2SCC(=O)NCC2CCCO2)cc1 (stereo not drawn),.,?,-18%,?,.,?
COc1cccc(CN(C)CC(=O)NC(=O)NCc2ccco2)c1,-16%,89µM*,50µM*,11%[12.7 µM],-18,50µM*
O=C(O)Cn1c(SCCOc2ccccc2F)nc2ccccc21,19µM*,-25%[11.4 µM],8%,16%[59 µM],-29,-32%
O=S1(=O)N=C(Oc2ccc(Cl)cc2)c2ccccc21,.,100µM*,.,.,.,.
Cn1nc(C(F)(F)F)c(C#N)c1N1CCN(c2ccccc2)CC1,-7%,-8%,23%,?,-2,?
SMILES,PLK1 PBD inh,JMJD2A Tudor inh,HP1b binding inh,G9a block,PI5P4K alpha inh,BAZ2B inh
CC(C)(C)OC(=O)N1CCC(c2nnc(SCc3ccccc3)o2)CC1,.,7%,35%,21%[59 µM],.,7%
COc1ccc(/C(O)=C/C(=O)C(=O)Nc2c(C)n(C)n(-c3ccccc3)c2=O)cc1,-5%,22µM*,9%,?,.,?
Cc1ccc(C)c(NC(=O)CCc2nc3cccnc3n2Cc2cccs2)c1,.,-18%,22%,3%[59 µM],.,-20%
Cc1nc2sc(C(c3cccs3)N3CCN(C(=O)c4ccco4)CC3)c(O)n2n1 (stereo not drawn),0%,-13%,50%,40µM*,5,-28%
CCOC(=O)N1CCc2c(sc(NCc3sccc3C)c2C(=O)Nc2ccccc2OCC)C1,.,?,7%,8.9µM*,.,-23%
N#CC(C(=O)c1ccco1)c1ccccn1 (stereo not drawn),-4%,-24%,17%,35µM*,.,4%
Cc1ccc(C(C)(c2ccc(N)cc2)c2ccc(N)cc2)cc1,-9%,50µM*,?,.,13,.
CC(=O)c1cccc(OCC(=O)Nc2ccccc2N2CCOCC2)c1,-2%,3%,25%,-3%[2.33 µM],-3,7%
COc1ccc(C(=O)Nc2c(O)ccc3ccccc23)cc1,?,79µM*,?,.,-22,.
CS(=O)(=O)Nc1cccc(-c2cnc3ccccc3n2)c1,-12%,-14%,16%,45µM*,-9,1%
CCN(CC)S(=O)(=O)c1ccc(C(=O)Nc2nnc(C(C)C)s2)cc1,-17%,-29%,25%,35µM*,0,-5%
Cc1ccc(NC(=O)Cn2cc(C(F)(F)F)cc(Cl)c2=O)cc1S(=O)(=O)N1CCCCC1,-2%,-24%,7%,50µM*,-5,4%
COC(=O)c1cc(C(=O)Nc2cc(C)ccn2)cc([N+](=O)[O-])c1,-10%,-18%,17%,50µM*,2,-9%
Cc1ccc(C(=O)Nc2ccccc2N2CCCC2)s1,-19%,-23%,36%,?,-1,?
O=C(CNC(=O)c1ccncc1)N/N=C/c1ccccn1,-6%,?,8%,-31%,8,79µM*
COc1ccc(CN2CCN(C(C)C(=O)N(C)Cc3cccc(F)c3)CC2)cc1OC (stereo not drawn),-3%,4.5µM*,?,2µM*,-2,18µM*
C=CCNC(=S)NNC(=O)CSc1nc2ccccc2s1,-18%,-13%,33%,28µM*,-4,-32%
COc1ccc(NC(=O)CSc2nnnn2C2CCCC2)cc1S(=O)(=O)N1CCOCC1,0%,.,.,.,-20,.
